The values that follow come from PubChem BioAssay.

Measured potencies and affinities stand elsewhere. Activity calls are given as the source filed them.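 How the source made its calls, unless noted: active means a dose-response fit showing signal loss, with half-maximal concentration no higher than twice the top tested dose; inconclusive means flat fit between 30% and 70% signal loss, or poor fit; inactive means the rest.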

A short description of one assay: C. neoformans lysis by adenylate kinase leakage – AK release luminescence, cherry-picks, dose response (AID 687000;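 active means fitted dose curve reaches 40% lysis signal rise at or below the highest valid concentration tested for that sample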;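 further: luminescent detection of adenylate kinase leaking from lysed yeast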). The settings on record: 4 h, 100% = twice the neutral-control signal; series mostly up to 15 µM.
Regarding `CNC[C@H]1Oc2ccc(NC(=O)Cc3cn(C)c4ccccc34)cc2CC(=O)N([C@@H](C)CO)C[C@H]1C`, the compound was classed as inactive.

As for `CCNC(=O)Nc1ccc2c(c1)C(=O)N(C)[C@H]1CC[C@H](CC(=O)Nc3ccccc3F)O[C@@H]1CO2`, the compound was classed as inactive.

Take `COc1ccc(CNC(=O)COc2ccc(OC)cc2)cc1`: the compound was called inactive.

Consider `CC(C)CC#Cc1ccc2c(c1)O[C@@H](CN(C)C(=O)C1CCC1)[C@@H](C)CN([C@H](C)CO)S2(=O)=O`, for which the result was inactive.

With `C[C@H](CO)N1C[C@H](C)[C@@H](CN(C)S(=O)(=O)c2ccccc2)Oc2c(NC(=O)Nc3cccc4ccccc34)cccc2C1=O`, the call was inactive.

For `COc1ccc(C(=O)NC(=S)Nc2cccc(Cl)c2N2CCOCC2)cc1[N+](=O)[O-]`, the compound was called inactive.

On to `C[C@H]1CN([C@@H](C)CO)S(=O)(=O)c2ccc(C#Cc3ccccn3)cc2O[C@@H]1CN(C)Cc1ccccc1`, for which the compound was called inactive.

As for `CCCNC(=O)N1[C@H](CO)[C@@H](c2ccc(C3=CCCC3)cc2)[C@@H]1CN(C)C(C)=O`, the outcome was inactive.

Consider `CC(C)(C)c1ccc(OCC(=O)NC(c2ccccc2)c2ccccc2)cc1`, for which the compound was called inactive.

As for `O=C(c1cccc(F)c1)N1C[C@@H]2[C@H](c3ccccc31)[C@H](CO)N2Cc1cocn1`, the result was inactive.

Turning to `C[C@@H]1CN([C@@H](C)CO)C(=O)c2cc(NS(=O)(=O)c3ccc(F)cc3)ccc2O[C@@H](C)CCCCO[C@H]1CN(C)S(=O)(=O)c1ccc(F)cc1`, the outcome was inactive.

On to `C[C@H](O)C#Cc1ccc2c(c1)O[C@H](CN(C)C(=O)C1CCCCC1)[C@H](C)CN([C@@H](C)CO)S2(=O)=O`, for which the outcome was inactive.

Turning to `C[C@H](CO)N1C[C@H](C)[C@H](CN(C)C(=O)NC2CCCCC2)OCCCC[C@H](C)Oc2ccc(NC(=O)C3CCCCC3)cc2C1=O`, the call was inactive.

Another assay is described as follows: viability loss in HepG2 hepatoma cells – cell-based, cherry-picks, set 2, cytotoxicity control, dose response (AID 687002). The note with it: ATP luminescence (CellTiter-Glo), 48 h; series mostly up to 26 µM.
Consider `CCS(=O)(=O)NCC[C@@H]1CC[C@@H](NS(=O)(=O)c2cccc(F)c2)[C@@H](CO)O1`, for which the call was inactive.

As for `COc1cccc(S(=O)(=O)N(C)C[C@H]2OCc3cnnn3CCCC(=O)N([C@H](C)CO)C[C@H]2C)c1`, the compound was called inactive.

With `Cc1cc(C(=O)NC(=S)Nc2ccccc2N2CCCC2)ccc1[N+](=O)[O-]`, the outcome was inactive.

For the compound `CCC(=O)N1[C@@H]2Cn3c(ccc(C4=CCCCC4)c3=O)[C@H]1[C@@H](C(=O)N[C@H](C)c1ccccc1)[C@@H]2CO`, the call was inactive.

Take `C[C@@H]1CN([C@H](C)CO)C(=O)CCCn2cc(nn2)CO[C@@H]1CN(C)C(=O)CCCN(C)C`: the compound was classed as inactive.

As for `CNC(=O)C[C@H]1CC[C@H]2[C@@H](COc3ccc(NC(=O)Nc4cccc(C#N)c4)cc3C(=O)N2C)O1`, the compound was called inactive.

For the compound `CCCC(=O)N1CCCC1(C)C(=O)Nc1ccc(C)c(C)c1` (configuration not stated), the compound was called inactive.

Take `C[C@H]1CN([C@@H](C)CO)C(=O)Cc2cc(NC(=O)CCCCCC(=O)Nc3ccccc3N)ccc2O[C@H]1CN(C)Cc1ccc2c(c1)OCO2`: the compound was classed as inactive.

Consider `CNC(=O)C[C@@H]1CC[C@@H]2[C@H](COc3ccc(NC(=O)c4cc(C)on4)cc3C(=O)N2C)O1`, for which the call was inactive.

For the compound `COc1ccccc1C(=O)Nc1ccc2c(c1)OC[C@H](C)N(C(C)=O)C[C@H](C)[C@H](OC)CN(C)C2=O`, the result was inactive.

Regarding `O=C(NC(=S)Nc1ccc(CN2CCOCC2)cc1)c1ccccc1[N+](=O)[O-]`, the outcome was inactive.

As for `C[C@@H]1CN([C@@H](C)CO)C(=O)c2cc(NC(=O)Nc3cccc4ccccc34)ccc2O[C@@H]1CN(C)C(=O)Nc1ccccc1`, the outcome was inactive.

For `C[C@H]1CN([C@@H](C)CO)S(=O)(=O)c2ccc(Br)cc2O[C@@H]1CN(C)S(=O)(=O)c1ccccc1F`, the call was inactive.

Turning to `C[C@H]1CN([C@@H](C)CO)C(=O)c2cccc(NS(C)(=O)=O)c2O[C@H]1CN(C)C(=O)Nc1ccc2c(c1)OCO2`, the compound was called inactive.

Regarding `C[C@@H]1CN([C@@H](C)CO)S(=O)(=O)c2ccc(C#Cc3ccccn3)cc2O[C@H]1CN(C)Cc1ccccc1`, the result was inactive.

Take `CN1C(=O)c2cc(NS(C)(=O)=O)ccc2OC[C@@H]2O[C@@H](CC(=O)O)CC[C@@H]21`: the outcome was inactive.

Take `CN1C(=O)c2cc(NC(=O)NC3CCCC3)ccc2OC[C@H]2O[C@@H](CC(=O)NC3CCC3)CC[C@@H]21`: the compound was classed as inactive.

As to `COc1ccccc1CNC(=O)C[C@@H]1C[C@@H]2c3cc(NC(=O)Nc4ccccc4F)ccc3O[C@@H]2[C@H](CO)O1`, the compound was classed as inactive.

As to `COc1ccccc1CN1CC[C@H]2[C@H](CO)Nc3ccc(C#Cc4ccccc4)cc3[C@H]21`, the outcome was inactive.

For `Cc1noc(C)c1NC(=O)Nc1ccc2c(c1)C(=O)N(C)[C@@H]1CC[C@H](CC(=O)N[C@H]3CCN(Cc4ccccc4)C3)O[C@@H]1CO2`, the result was inactive.

On to `C[C@H]1CN([C@@H](C)CO)C(=O)Cc2cc(NC(=O)Nc3ccccc3)ccc2O[C@H]1CN(C)C(=O)Nc1ccc2c(c1)OCO2`, for which the compound was classed as inactive.

Consider `C[C@H]1CN([C@@H](C)CO)C(=O)CCCn2nncc2CO[C@@H]1CN(C)Cc1cccc(C(F)(F)F)c1`, for which the compound was called inactive.

Consider `CCOc1ccc(C(=O)NC(=S)Nc2ccccc2N2CCC(C)CC2)cc1[N+](=O)[O-]`, for which the compound was called inactive.

On to `CC(=O)NC[C@@H]1[C@@H](c2ccc(C3=CCCC3)cc2)[C@@H](CO)N1C(=O)NC(C)C`, for which the compound was called inactive.

For `CS(=O)(=O)c1ccc(-c2cnc3c(NC=O)cc(-c4ccsc4)cn23)cc1`, the result was inactive.

Turning to `CNC(=O)C[C@@H]1CC[C@@H]2[C@H](COC[C@H](O)CN2S(=O)(=O)c2cccc(Cl)c2)O1`, the compound was classed as inactive.

`CNC[C@H]1Oc2ccc(NC(=O)Cc3cn(C)c4ccccc34)cc2CC(=O)N([C@@H](C)CO)C[C@H]1C`: the result was inactive.

On to `CCNC(=O)Nc1ccc2c(c1)C(=O)N(C)[C@H]1CC[C@H](CC(=O)Nc3ccccc3F)O[C@@H]1CO2`, for which the compound was classed as inactive.

Regarding `COc1ccc(CNC(=O)COc2ccc(OC)cc2)cc1`, the compound was called inactive.

Take `CC(C)CC#Cc1ccc2c(c1)O[C@@H](CN(C)C(=O)C1CCC1)[C@@H](C)CN([C@H](C)CO)S2(=O)=O`: the outcome was inactive.

Regarding `C[C@H](CO)N1C[C@H](C)[C@@H](CN(C)S(=O)(=O)c2ccccc2)Oc2c(NC(=O)Nc3cccc4ccccc34)cccc2C1=O`, the result was inactive.

With `COc1ccc(C(=O)NC(=S)Nc2cccc(Cl)c2N2CCOCC2)cc1[N+](=O)[O-]`, the compound was called inactive.

As for `C[C@H]1CN([C@@H](C)CO)S(=O)(=O)c2ccc(C#Cc3ccccn3)cc2O[C@@H]1CN(C)Cc1ccccc1`, the compound was called inactive.

Consider `CCCNC(=O)N1[C@H](CO)[C@@H](c2ccc(C3=CCCC3)cc2)[C@@H]1CN(C)C(C)=O`, for which the compound was classed as inactive.

On to `CC(C)(C)c1ccc(OCC(=O)NC(c2ccccc2)c2ccccc2)cc1`, for which the result was inactive.

As for `O=C(c1cccc(F)c1)N1C[C@@H]2[C@H](c3ccccc31)[C@H](CO)N2Cc1cocn1`, the compound was called inactive.

On to `C[C@@H]1CN([C@@H](C)CO)C(=O)c2cc(NS(=O)(=O)c3ccc(F)cc3)ccc2O[C@@H](C)CCCCO[C@H]1CN(C)S(=O)(=O)c1ccc(F)cc1`, for which the result was inactive.

Consider `C[C@H](O)C#Cc1ccc2c(c1)O[C@H](CN(C)C(=O)C1CCCCC1)[C@H](C)CN([C@@H](C)CO)S2(=O)=O`, for which the outcome was inactive.

In the case of `C[C@H](CO)N1C[C@H](C)[C@H](CN(C)C(=O)NC2CCCCC2)OCCCC[C@H](C)Oc2ccc(NC(=O)C3CCCCC3)cc2C1=O`, the outcome was inactive.
